The values below come from PubChem BioAssay.

The structures appear in SMILES notation. Calls of active or inactive are those of the source.

One experiment deals with Albumin (Bos taurus) (UniProt P02769). Nature of the experiment: bovine serum albumin binders on microarray, profiling panel, artefact control for SMM control protein annotation, biochemical, small-molecule microarray, Alexa647 label, 635/667 nm fluorescence (AID 1118).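 Further: score merges 667 nm emission intensity and signal-to-noise per printed compound spot.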 The settings on record: BSA-A647 binding, fluorescence 635 nm, higher = more signal.
Albumin (Bos taurus), sequence (P02769 whole entry, looked up): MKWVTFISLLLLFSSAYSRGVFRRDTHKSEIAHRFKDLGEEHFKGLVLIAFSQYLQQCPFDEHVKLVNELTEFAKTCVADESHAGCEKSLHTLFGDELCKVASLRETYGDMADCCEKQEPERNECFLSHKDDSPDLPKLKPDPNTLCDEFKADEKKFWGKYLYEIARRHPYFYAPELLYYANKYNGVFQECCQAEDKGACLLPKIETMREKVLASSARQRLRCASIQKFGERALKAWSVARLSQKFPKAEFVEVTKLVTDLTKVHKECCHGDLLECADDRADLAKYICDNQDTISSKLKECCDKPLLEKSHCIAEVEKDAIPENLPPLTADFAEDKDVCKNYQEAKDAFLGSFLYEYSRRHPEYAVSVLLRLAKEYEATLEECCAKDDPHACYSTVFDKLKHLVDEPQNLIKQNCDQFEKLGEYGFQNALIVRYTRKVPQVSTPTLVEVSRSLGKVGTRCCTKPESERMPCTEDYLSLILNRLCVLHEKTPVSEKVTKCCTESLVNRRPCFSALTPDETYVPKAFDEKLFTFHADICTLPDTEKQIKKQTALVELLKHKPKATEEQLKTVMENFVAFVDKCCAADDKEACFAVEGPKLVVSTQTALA
Experiment [1] can be described thus: small-molecule microarray binders of probe aXIP, primary screen, biochemical, NeuroSMM set, 635/667 nm fluorescence (AID 1119).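 Further: probe is the protein aXip251-270 applied at 1 µg/mL to compound-printed slides; binding of probe to printed compounds measured as 667 nm fluorescence plus signal to noise.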 The settings on record: higher = more signal, called active from +8 up or from −8 down.
Experiment [2] is described as follows: small-molecule binders of probe aNOTCH3, primary screen, biochemical, small-molecule microarray, 635/667 nm fluorescence (AID 1120).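 Further: probe is a biotin-tagged antibody raised against NOTCH3 rather than NOTCH3 protein; score merges spot fluorescence near 667 nm with spot signal to noise.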 The following applies: higher = more signal.
The nature of experiment [3]: small-molecule binders of probe aNOTCH2, primary screen, biochemical, small-molecule microarray, 635/667 nm fluorescence (AID 1121).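 Further: score merges feature fluorescence read at 667 nm with its signal to noise.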 The following applies: higher = more signal.
Experiment [4] addresses Carbonic anhydrase 2 (Homo sapiens) (UniProt P00918). Briefly: CAII small-molecule binders, profiling panel, biochemical, small-molecule microarray, Alexa647-labelled CAII (AID 1122). The following applies: CAII-A647 binding fluorescence, higher = more signal.
A short description of experiment [5]: COS7 lysate on small-molecule microarray, probe aHis, 635 nm (AID 1123).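 Further: z-score combines 667nm fluorescence intensity with signal-to-noise per printed compound spot.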 The following applies: COS7 cell lysate, fluorescence, higher = more signal.
Experiment [6] in a line: compound binding in COS7 lysate, probe aLAP1, primary screen, cell lysate, small-molecule microarray (AID 1124).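 Further: lysate comes from COS7 cells expressing LAP1 and is applied at 0.3 µg/mL; score merges spot fluorescence near 667 nm with signal-to-noise over triplicate slides.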 The following applies: probe aLAP1, fluorescence, higher = more signal.
A further experiment relates to Sam68 (KHDRBS1). Briefly: Sam68 small-molecule binders, primary screen, biochemical, small-molecule microarray, 635 nm fluorescence (AID 1125).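 Further: score merges 667 nm channel intensity with signal to noise over triplicate slides.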 The following applies: small-molecule microarray binding, higher = more signal.
Experiment [7] concerns Chordin-like protein 2 (CHRDL2). Briefly: CHRDL2 small-molecule binders, primary screen, biochemical, small-molecule microarray, 635 nm fluorescence (AID 1126).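 Further: printed compound slides probed with Chrdl2 protein at 4 µg/mL for 1 h at 4 C; score merges 667 nm emission intensity with signal to noise over three replicate slides.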 The settings on record: small-molecule microarray binding, fluorescence 635 nm; higher = more signal.
The target of experiment [8] is Concanavalin-A (Canavalia ensiformis) (UniProt P02866). Nature of the experiment: ConA small-molecule binders, primary screen, artefact control for SMM control protein annotation, biochemical, small-molecule microarray, Alexa647 label, 635 nm (AID 1127).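 Further: z combines 667 nm emission intensity with signal-to-noise across three replicate slides.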 The settings on record: ConA-A647 binding fluorescence, higher = more signal.
Concanavalin-A (Canavalia ensiformis), sequence (P02866 whole entry, looked up): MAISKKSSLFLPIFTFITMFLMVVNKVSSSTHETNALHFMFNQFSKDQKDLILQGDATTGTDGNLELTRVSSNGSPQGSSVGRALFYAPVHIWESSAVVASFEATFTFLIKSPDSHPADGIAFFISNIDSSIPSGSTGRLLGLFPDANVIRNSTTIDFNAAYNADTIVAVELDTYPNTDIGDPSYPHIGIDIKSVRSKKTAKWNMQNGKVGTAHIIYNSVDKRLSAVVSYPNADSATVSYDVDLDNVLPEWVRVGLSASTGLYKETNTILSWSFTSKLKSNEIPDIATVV
Experiment [9] is described as follows: anti-His antibody binders, primary screen, artefact control for SMM control protein annotation, biochemical, small-molecule microarray, 635 nm fluorescence (AID 1128).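 Further: score merges feature fluorescence with signal-to-noise for each printed compound spot.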 The settings on record: anti-His Alexa647 antibody binding, higher = more signal.
Experiment [10] deals with Human papillomavirus type 1a E7 protein (residues 1-88). Briefly: HPV1a E7 small-molecule binders, primary screen, biochemical, small-molecule microarray, residues 1-88, 635 nm (AID 1129). The settings on record: small-molecule microarray binding, fluorescence 635 nm; higher = more signal.
In experiment [11] the target is Focal adhesion kinase 1 (Homo sapiens) (UniProt Q05397). Nature of the experiment: small-molecule microarray binders of FAK, primary screen, biochemical, 635/667 nm fluorescence, BSA, DTT (AID 1130).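 Further: composite of spot emission at 667 nm and signal to noise over triplicate slides.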 The following applies: PTK2 binding, 635 nm fluorescence, higher = more signal.
Focal adhesion kinase 1 (Homo sapiens), sequence (Q05397 whole entry, looked up): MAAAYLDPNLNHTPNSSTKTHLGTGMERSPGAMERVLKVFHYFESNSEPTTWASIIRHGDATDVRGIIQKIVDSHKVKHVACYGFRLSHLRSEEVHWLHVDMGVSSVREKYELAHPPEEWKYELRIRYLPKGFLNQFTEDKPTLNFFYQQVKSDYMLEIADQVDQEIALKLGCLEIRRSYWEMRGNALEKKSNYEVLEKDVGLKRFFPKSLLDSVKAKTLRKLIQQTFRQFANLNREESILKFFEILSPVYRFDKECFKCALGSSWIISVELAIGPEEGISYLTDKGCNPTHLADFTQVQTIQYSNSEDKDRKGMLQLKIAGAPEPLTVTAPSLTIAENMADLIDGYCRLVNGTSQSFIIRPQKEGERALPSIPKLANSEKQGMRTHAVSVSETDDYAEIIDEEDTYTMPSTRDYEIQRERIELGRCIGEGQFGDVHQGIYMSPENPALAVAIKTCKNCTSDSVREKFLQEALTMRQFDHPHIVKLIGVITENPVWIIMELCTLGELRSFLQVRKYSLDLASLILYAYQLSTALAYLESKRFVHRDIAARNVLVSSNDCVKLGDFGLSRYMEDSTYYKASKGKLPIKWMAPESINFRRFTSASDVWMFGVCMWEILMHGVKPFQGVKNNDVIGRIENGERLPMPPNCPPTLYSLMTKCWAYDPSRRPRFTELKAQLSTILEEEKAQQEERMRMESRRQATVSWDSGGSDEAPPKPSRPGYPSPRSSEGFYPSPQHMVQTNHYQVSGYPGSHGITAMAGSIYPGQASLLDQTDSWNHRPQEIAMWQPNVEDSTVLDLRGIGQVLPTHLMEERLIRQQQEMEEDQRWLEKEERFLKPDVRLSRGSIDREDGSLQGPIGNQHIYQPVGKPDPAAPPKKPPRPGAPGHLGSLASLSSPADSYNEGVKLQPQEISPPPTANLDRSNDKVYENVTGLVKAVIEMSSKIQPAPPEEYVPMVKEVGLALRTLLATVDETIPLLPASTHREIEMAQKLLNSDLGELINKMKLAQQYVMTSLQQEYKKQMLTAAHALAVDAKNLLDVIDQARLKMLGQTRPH
Experiment [12] deals with Fibrinogen (Alexa647-labelled). Briefly: fibrinogen binders on compound microarrays, profiling panel, artefact control for SMM control-protein annotation, biochemical, small-molecule microarray, 635/667 nm fluorescence (AID 1131).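 Further: z-score merges 667 nm fluorescence with per-spot signal-to-noise over triplicate slides.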 The following applies: fibrinogen-A647 binding fluorescence, higher = more signal.
Experiment [13] concerns the target Follistatin (Homo sapiens) (UniProt P19883). Nature of the experiment: follistatin binders on small-molecule microarrays, primary screen, biochemical, small-molecule microarray, 635/667 nm fluorescence (AID 1132). The following applies: FST binding, 635 nm fluorescence, higher = more signal.
Experiment [14] concerns the target Fibroblast growth factor 2 (Homo sapiens) (UniProt P09038). Briefly: FGF2 binders on small-molecule microarrays, primary screen, biochemical, small-molecule microarray, 635/667 nm fluorescence (AID 1133). The following applies: small-molecule microarray binding, FGF2, fluorescence 635/667; higher = more signal.
The nature of experiment [15]: mitochondrial membrane potential change in A549 cells, profiling panel, cell-based, JC-1 fluorescence, basal, 24 h, 100 nL (AID 1138).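 Further: A549 lung adenocarcinoma cells under basal conditions with no added stimulus; test concentration not given here.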 The settings on record: higher = more signal.
For a further experiment, the system named is Lefty1. Briefly: Lefty1 binders on small-molecule microarrays, primary screen, biochemical, small-molecule microarray, 635/667 nm fluorescence (AID 1139). The settings on record: small-molecule microarray binding, fluorescence 635/667; higher = more signal.
The test system of experiment [16] is wheat germ agglutinin (Triticum aestivum), Alexa647-labelled. Briefly: wheat germ agglutinin binders on compound microarrays, profiling panel, artefact control for SMM control-protein annotation, biochemical, small-molecule microarray, 635/667 nm fluorescence (AID 1140).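 Further: score merges 667 nm feature emission with signal to noise over triplicate slides.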 The settings on record: WGA-A647 binding, 635 nm fluorescence, higher = more signal.
For experiment [17], the target named is Luciferin 4-monooxygenase (Photinus pyralis) (UniProt P08659). Nature of the experiment: firefly luciferase enzyme inhibitors, primary screen, biochemical, luminescence, purified enzyme, 2006 set (AID 1141).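 Further: cell-free assay with purified firefly luciferase at 100 ng per well in PBS; test concentration not given here.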 The settings on record: SteadyGlo luminescence, 30 min, higher = more signal, called active from +8 up or from −8 down.
Luciferin 4-monooxygenase (Photinus pyralis), sequence (P08659 whole entry, looked up): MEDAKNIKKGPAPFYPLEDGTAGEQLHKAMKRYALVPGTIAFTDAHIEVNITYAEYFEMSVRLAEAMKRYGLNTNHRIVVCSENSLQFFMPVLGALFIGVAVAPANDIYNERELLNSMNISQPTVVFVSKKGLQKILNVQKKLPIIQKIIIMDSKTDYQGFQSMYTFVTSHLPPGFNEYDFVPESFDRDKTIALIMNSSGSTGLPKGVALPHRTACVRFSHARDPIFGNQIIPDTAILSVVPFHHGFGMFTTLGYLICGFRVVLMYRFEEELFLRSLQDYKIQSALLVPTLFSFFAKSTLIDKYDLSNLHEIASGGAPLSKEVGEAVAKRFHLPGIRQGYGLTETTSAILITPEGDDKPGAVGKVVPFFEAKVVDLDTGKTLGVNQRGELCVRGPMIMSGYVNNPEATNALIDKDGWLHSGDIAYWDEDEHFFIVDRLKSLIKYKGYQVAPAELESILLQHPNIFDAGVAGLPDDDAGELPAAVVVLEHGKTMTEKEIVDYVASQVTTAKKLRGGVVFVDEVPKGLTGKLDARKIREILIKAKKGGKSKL

Fibroblast growth factor 2 (Homo sapiens), sequence (P09038 whole entry, looked up): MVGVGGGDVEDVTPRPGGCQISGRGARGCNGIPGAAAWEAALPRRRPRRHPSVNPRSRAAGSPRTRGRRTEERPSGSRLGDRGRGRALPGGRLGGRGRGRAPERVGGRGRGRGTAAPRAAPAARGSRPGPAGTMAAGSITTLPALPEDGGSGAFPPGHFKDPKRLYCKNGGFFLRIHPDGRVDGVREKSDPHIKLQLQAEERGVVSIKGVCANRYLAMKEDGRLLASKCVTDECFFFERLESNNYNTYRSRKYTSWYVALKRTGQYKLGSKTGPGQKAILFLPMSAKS
Follistatin (Homo sapiens), sequence (P19883 whole entry, looked up): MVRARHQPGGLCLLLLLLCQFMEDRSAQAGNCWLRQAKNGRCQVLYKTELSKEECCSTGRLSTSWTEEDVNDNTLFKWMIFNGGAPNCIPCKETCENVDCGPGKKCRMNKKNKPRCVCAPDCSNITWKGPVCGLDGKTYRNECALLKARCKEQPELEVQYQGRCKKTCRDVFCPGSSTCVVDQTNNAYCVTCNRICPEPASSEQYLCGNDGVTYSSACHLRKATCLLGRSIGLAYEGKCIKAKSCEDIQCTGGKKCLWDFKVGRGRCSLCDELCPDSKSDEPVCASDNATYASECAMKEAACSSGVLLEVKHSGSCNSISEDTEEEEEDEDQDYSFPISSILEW

In the case of `C=C(/C(=C/C[C@H](OC(C)=O)c1ccc(OCCO)cc1)c1cc(C(=O)OC)ccc1OC)C(C)C`, the composite z-score is 0.322 with Albumin (Bos taurus); 0.0562 in experiment [2]; -0.0666 in experiment [3]; 0.767 in experiment [4]; 1.73 in experiment [5]; -0.144 in [6]. The composite z-score is 1.31 in the experiment with Sam68 (KHDRBS1); 0.305 in [7]; 0.883 in experiment [8]; 1.16 in experiment [9]; 1.08 in experiment [10]; 0.413 in experiment [11]. In addition, the composite z-score in experiment [12] worked out at 0.812; in experiment [13], 1.13; in experiment [14], 1.58; in the experiment on Lefty1 it was 1.55; in [16] it was 0.307. Also, in [1], the composite Z-score was 0.218 (inactive). In addition, the z-score in experiment [15] is 1.75; in [17], -2.33 (inactive).
In the case of `C=CC[C@@]1(C(=O)N2CCCCC2)N=C(c2ccc(OCCCO)cc2)O[C@@H]1c1ccccc1N=[N+]=[N-]`, the composite z-score is 0.82 in the experiment with Albumin (Bos taurus); 0.185 in experiment [2]; 0.0497 in experiment [3]; 0.443 in [4]; 2.41 in experiment [5]; -0.0724 in experiment [6]. Also, the composite z-score in the experiment with Sam68 (KHDRBS1) was 1.29; in experiment [7], -0.294; in [8] it was 1.04; in [9] it was 2.24; in experiment [10] it was 1.23; in experiment [11], 0.407. In addition, the composite z-score in experiment [12] was found to be 0.957; in experiment [13] it was 1.09; in experiment [14], 0.162; in the experiment with Lefty1, 0.0928; in experiment [16], 1.06. In experiment [1], the composite Z-score was -0.797 (inactive). The z-score in [15] was -0.35; in experiment [17], -10.4 (active).
For `CN1CCC(CCCO)=CC1c1cccs1` (stereo not given), the composite z-score with Albumin (Bos taurus) is -0.552; in experiment [2], -0.0048; in experiment [3] it was -0.148; in experiment [4], 0.74; in experiment [5], -0.743; in experiment [6], -0.476. Moreover, the composite z-score with Sam68 (KHDRBS1) was -0.203; in experiment [7], -0.154; in [8], -0.384; in experiment [9] it was -0.321; in experiment [10], -0.902; in [11] it was -0.698. Besides, the composite z-score was 0.0141 in experiment [12]; -0.0163 in [13]; 0.184 in experiment [14]; 0.118 in the experiment on Lefty1; -0.485 in experiment [16]. Besides, in [1], the composite Z-score was 0.639 (inactive). For the same molecule, the z-score in [15] was 0.391; in experiment [17], 0.0421 (inactive).
On to `CC(=CC1CCCCC1)[C@@H](NC(=O)c1cccnc1)c1ccc(-c2ccccc2)cc1`, for which the composite z-score in the experiment with Albumin (Bos taurus) was 0.513; in [2] it was -0.118; in experiment [3], -0.0665; in experiment [4] it was 0.0804; in experiment [5] it was 1.24; in experiment [6], -0.264. The composite z-score in the experiment on Sam68 (KHDRBS1) is -0.649; in experiment [7] it was -0.531; in experiment [8], 0.132; in experiment [9], 0.219; in [10] it was 0.242; in [11], -0.0341. The composite z-score is 0.0017 in [12]; -0.0317 in [13]; -0.741 in experiment [14]; -0.496 in the experiment with Lefty1; 0.495 in [16]. Besides, the composite Z-score in experiment [1] is -0.8 (inactive). The z-score in experiment [15] was -0.637; in [17] it was 0.722 (inactive).
On to `COC(=O)[C@@]1(Cc2ccc(F)cc2)[C@H]2c3cc(C(=O)N(C)C)n(Cc4cc(C)n(C)n4)c3C[C@H]2CN1C(=O)c1ccccc1`, for which the composite z-score was determined as 1.03 with Albumin (Bos taurus); 0.19 in experiment [2]; 0.0552 in [3]; 0.806 in experiment [4]; 3.08 in [5]; 0.738 in experiment [6]. The composite z-score in the experiment with Sam68 (KHDRBS1) was 1.31; in experiment [7] it was -0.141; in [8], 1.01; in [9], 2.76; in [10], 1.2; in experiment [11] it was 0.646. In addition, the composite z-score was 0.795 in experiment [12]; 0.577 in [13]; -0.237 in experiment [14]; -0.574 in the experiment with Lefty1; 0.537 in [16]. In experiment [1], the composite Z-score is 0.467 (inactive). Moreover, the z-score was -0.013 in experiment [15] and 0.272 (inactive) in [17].
In the case of `CC(C)N1CC=CC23O[C@@H]4C=CCOC(=O)[C@@H]4[C@H]2C(=O)N(CCCCCO)[C@@H]3C1=O` (stereo not given in full), the composite z-score with Albumin (Bos taurus) was 1.02; in experiment [2], -0.12; in experiment [3] it was -0.153; in experiment [4], 0.733; in [5], 1.64; in experiment [6], 0.915. Also, the composite z-score is -0.135 in the experiment on Sam68 (KHDRBS1); -0.574 in experiment [7]; 0.823 in experiment [8]; 2.11 in experiment [9]; -0.01 in experiment [10]; 0.345 in experiment [11]. Also, the composite z-score is -1.86 in experiment [12]; -0.382 in experiment [13]; -0.377 in experiment [14]; 0.204 with Lefty1; 0.0322 in experiment [16]. For the same molecule, the composite Z-score in experiment [1] was -0.194 (inactive). Moreover, the z-score in experiment [15] was -0.178; in [17], -3.48 (inactive).
